Measured values: PubChem BioAssay (EPA / NIEHS)
Several values for one entry are separate records, joined by “and”; a condition that tells them apart may be missing. Identical values can stand only once. More than one record can exist for a structure, and the calls need not agree. Activity calls are given as the source filed them. The calls were made as follows: active = hit-call score of the fitted dose curve at least 0.9, where 1 is the maximum; inactive = score below 0.9.

Legend:
Details in all cases: mRNA level, 48 h; actives raise or lower the signal
[1] = read-out: adenosine kinase (ADK) gene, ADK (gene 132); test: LTEA_HepaRG_ADK: Life Technologies and Expression Analysis (LTEA) Assay for adenosine kinase (ADK) gene using HepaRG (AID 2283471)
Summary of the method: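 HepaRG (human liver), 48 h chemical exposure, 8-pt half-log series, top 100 uM, 0.5% DMSO vehicle. Readout: ADK mRNA by qRT-PCR vs housekeeping genes; bidirectional curve fit relative to DMSO baseline.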

[2] = read-out: Alpha-fetoprotein (AFP) gene, AFP (gene 174); test: LTEA_HepaRG_AFP: Life Technologies and Expression Analysis (LTEA) Assay for Alpha-fetoprotein (AFP) gene using HepaRG (AID 2283472)
Summary of the method: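 qRT-PCR (Fluidigm TaqMan) readout of AFP transcript, normalized to three housekeeping genes, fitted bidirectionally against 0.5% DMSO baseline. HepaRG cells received chemicals for 48 h in serum-free induction medium, top concentration 100 uM, half-log steps.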

BCL2L11 (gene 10018) = test: LTEA_HepaRG_BCL2L11: Life Technologies and Expression Analysis (LTEA) Assay for Bcl-2 (BCL2L11) gene using HepaRG (AID 2283473)
Summary of the method: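 Read-out is BCL2L11 transcript level by qRT-PCR, normalized to three housekeeping genes and fitted bidirectionally against 0.5% DMSO vehicle. HepaRG cells received chemicals for 48 h in serum-free induction medium, 100 uM down in half-log dilutions.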

[3] = read-out: Apolipoprotein A-V (APOA5) gene, APOA5 (gene 116519); test: LTEA_HepaRG_APOA5: Life Technologies and Expression Analysis (LTEA) Assay for Apolipoprotein A-V (APOA5) gene using HepaRG (AID 2283474)
Summary of the method: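 Readout is APOA5 transcript level by qRT-PCR on Fluidigm dynamic arrays, normalized to three housekeeping genes. HepaRG cultures received chemicals for 48 h at up to 100 uM (half-log steps, 0.5% DMSO), with gain or loss scored relative to DMSO.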

[4] = read-out: Bcl-2 (BID) gene, BID (gene 637); test: LTEA_HepaRG_BID: Life Technologies and Expression Analysis (LTEA) Assay for Bcl-2 (BID) gene using HepaRG (AID 2283476)
Summary of the method: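 HepaRG, 48 h exposure, 8-pt half-log series, top 100 uM, 0.5% DMSO vehicle, duplicates. Readout: BID mRNA by TaqMan qRT-PCR; housekeeping-normalized; bidirectional curve fit vs DMSO baseline.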

Caspase-3 (Homo sapiens) = Caspase-3 (Homo sapiens) (UniProt P42574); test: LTEA_HepaRG_CASP3: Life Technologies and Expression Analysis (LTEA) Assay for cysteine-aspartic acid protease (CASP3) using HepaRG (AID 2283477)
Summary of the method: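 Read-out is CASP3 mRNA level by TaqMan qRT-PCR in human HepaRG cells after 48 h chemical exposure. Eight half-log concentrations topping at 100 uM were tested in 0.5% DMSO; gain or loss was fitted relative to DMSO.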

[5] = read-out: Cytochrome P450 (CYP24A1), CYP24A1 (gene 1591); test: LTEA_HepaRG_CYP24A1: Life Technologies and Expression Analysis (LTEA) Assay for Cytochrome P450 (CYP24A1) using HepaRG (AID 2283478)
Summary of the method: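 HepaRG, 48 h chemical exposure, 8-pt half-log CRC from 100 uM, 0.5% DMSO vehicle, duplicates. Endpoint: CYP24A1 mRNA by Fluidigm TaqMan qRT-PCR, normalized ACTB/GAPDH/POLR2A; gain/loss fit vs DMSO.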

[6] = read-out: cysteine-aspartic acid protease (CASP8), CASP8 (gene 841); test: LTEA_HepaRG_CASP8: Life Technologies and Expression Analysis (LTEA) Assay for cysteine-aspartic acid protease (CASP8) using HepaRG (AID 2283480)
Summary of the method: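 qRT-PCR readout of CASP8 mRNA, normalized to three housekeeping genes, after 48 h chemical exposure of HepaRG cells; 8-point half-log series, top 100 uM, 0.5% DMSO vehicle. Bidirectional curve fitting against DMSO baseline.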

[7] = read-out: Cytochrome P450 (CYP2B6), CYP2B6 (gene 1555); test: LTEA_HepaRG_CYP2B6: Life Technologies and Expression Analysis (LTEA) Assay for Cytochrome P450 (CYP2B6) using HepaRG (AID 2283481)
Summary of the method: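 HepaRG cells plated 48 h, switched to serum-free induction medium, then dosed 48 h (8 points, half-log from 100 uM, 0.5% DMSO). RNA isolated; CYP2B6 expression measured by qRT-PCR; gain or loss fitted relative to DMSO.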

CYP2C9 (gene 1559) = test: LTEA_HepaRG_CYP2C9: Life Technologies and Expression Analysis (LTEA) Assay for CYP2C9 using HepaRG (AID 2283484)
Summary of the method: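 HepaRG, 48 h dosing, 8-pt half-log series, top 100 uM, 0.5% DMSO vehicle. Read-out: CYP2C9 transcript by TaqMan qRT-PCR, housekeeping-normalized (ACTB/GAPDH/POLR2A). Gain or loss fitted vs DMSO baseline.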

CYP2E1 (gene 1571) = test: LTEA_HepaRG_CYP2E1: Life Technologies and Expression Analysis (LTEA) Assay for CYP2E1 using HepaRG (AID 2283485)
Summary of the method: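 CYP2E1 transcript was measured by TaqMan qRT-PCR in human HepaRG cultures after 48 h chemical exposure (top 100 uM, half-log steps, 0.5% DMSO vehicle). Housekeeping-gene normalization; gain or loss fitted relative to DMSO baseline.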

CYP4A11 (gene 1579) = test: LTEA_HepaRG_CYP4A11: Life Technologies and Expression Analysis (LTEA) Assay for CYP4A11 using HepaRG (AID 2283486)
Summary of the method: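 HepaRG, 48 h chem exposure, 8 conc (100 uM top, half-log), 0.5% DMSO vehicle; qRT-PCR readout, housekeeping-gene normalized; bidirectional curve fit vs DMSO baseline.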

[8] = read-out: Cytochrome P450 3A4 (Homo sapiens) (UniProt P08684); test: LTEA_HepaRG_CYP3A4: Life Technologies and Expression Analysis (LTEA) Assay for CYP3A4 using HepaRG (AID 2283487)
Summary of the method: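 CYP3A4 transcript measured by TaqMan qRT-PCR and normalized to three housekeeping genes after 48 h chemical exposure of human HepaRG cells. Top concentration 100 uM, half-log steps, 0.5% DMSO vehicle; gain or loss fitted against DMSO baseline.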

[9] = read-out: DNA damage-inducible transcript 3 (DDIT3), DDIT3 (gene 1649); test: LTEA_HepaRG_DDIT3: Life Technologies and Expression Analysis (LTEA) Assay for DNA damage-inducible transcript 3 (DDIT3) using HepaRG (AID 2283488)
Summary of the method: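 qRT-PCR readout (Fluidigm TaqMan), housekeeping-normalized to ACTB, GAPDH, POLR2A. HepaRG cells, 48 h exposure, 8-point half-log series from 100 uM in 0.5% DMSO, duplicates. Gain or loss of signal fitted against DMSO baseline.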

[10] = read-out: Pro-epidermal growth factor (Homo sapiens) (UniProt P01133); test: LTEA_HepaRG_EGF: Life Technologies and Expression Analysis (LTEA) Assay for Epidermal growth factor (EGF) using HepaRG (AID 2283489)
Summary of the method: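 HepaRG, 48 h dosing, 100 uM top, half-log x8, 0.5% DMSO. Readout: TaqMan qRT-PCR (Fluidigm array), housekeeping-normalized. Gain or loss of signal fit vs DMSO.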

[11] = read-out: Early growth response protein 1 (EGR1) transcription factor, EGR1 (gene 1958); test: LTEA_HepaRG_EGR1: Life Technologies and Expression Analysis (LTEA) Assay for Early growth response protein 1 (EGR1) transcription factor using HepaRG (AID 2283490)
Summary of the method: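 HepaRG, 48 h exposure, 8-pt half-log series from 100 uM, 0.5% DMSO vehicle; EGR1 transcript by TaqMan qRT-PCR (Fluidigm array), housekeeping-normalized; bidirectional fit relative to DMSO baseline.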

[12] = read-out: Apoptosis regulator Bcl-2 (Homo sapiens) (UniProt P10415); test: LTEA_HepaRG_BCL2: Life Technologies and Expression Analysis (LTEA) Assay for Bcl-2 gene using HepaRG (AID 2283475)
Summary of the method: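 qRT-PCR read-out (Fluidigm TaqMan) of BCL2 transcript, normalised to three housekeeping genes, after 48 h chemical exposure of HepaRG cells; 8-point half-log series, top 100 uM, 0.5% DMSO vehicle. Gain or loss of signal fitted relative to DMSO baseline.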

Measured: AC50

Cytochrome P450 3A4 (Homo sapiens), sequence (P08684 whole entry, looked up): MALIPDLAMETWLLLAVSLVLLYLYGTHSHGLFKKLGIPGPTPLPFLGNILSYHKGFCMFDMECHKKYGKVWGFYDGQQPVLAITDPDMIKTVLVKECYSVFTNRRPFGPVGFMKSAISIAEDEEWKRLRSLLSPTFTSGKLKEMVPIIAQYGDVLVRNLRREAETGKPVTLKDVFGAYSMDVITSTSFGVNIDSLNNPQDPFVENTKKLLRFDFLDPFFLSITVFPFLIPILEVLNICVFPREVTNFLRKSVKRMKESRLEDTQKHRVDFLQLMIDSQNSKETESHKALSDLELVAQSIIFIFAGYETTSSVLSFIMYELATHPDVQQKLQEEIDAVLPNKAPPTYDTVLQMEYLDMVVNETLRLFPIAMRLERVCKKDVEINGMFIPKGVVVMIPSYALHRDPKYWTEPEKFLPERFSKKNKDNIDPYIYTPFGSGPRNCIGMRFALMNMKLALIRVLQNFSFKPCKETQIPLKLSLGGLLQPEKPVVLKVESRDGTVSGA
Caspase-3 (Homo sapiens), sequence (P42574 whole entry, looked up): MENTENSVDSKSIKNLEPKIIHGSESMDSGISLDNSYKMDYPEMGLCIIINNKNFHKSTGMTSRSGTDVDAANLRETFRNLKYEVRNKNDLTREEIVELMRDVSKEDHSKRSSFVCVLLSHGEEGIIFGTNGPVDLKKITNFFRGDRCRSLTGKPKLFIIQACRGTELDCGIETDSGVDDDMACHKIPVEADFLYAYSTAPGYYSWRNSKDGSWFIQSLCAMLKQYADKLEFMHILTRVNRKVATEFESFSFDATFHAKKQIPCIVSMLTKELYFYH
Apoptosis regulator Bcl-2 (Homo sapiens), sequence (P10415 whole entry, looked up): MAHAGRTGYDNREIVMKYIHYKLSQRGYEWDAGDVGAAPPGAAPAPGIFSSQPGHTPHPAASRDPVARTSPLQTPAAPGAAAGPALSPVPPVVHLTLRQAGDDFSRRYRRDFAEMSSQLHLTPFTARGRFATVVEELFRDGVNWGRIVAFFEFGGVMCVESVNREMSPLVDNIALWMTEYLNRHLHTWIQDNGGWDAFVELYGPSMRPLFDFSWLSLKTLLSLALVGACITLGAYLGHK

CCCN(CCC)c1c([N+](=O)[O-])cc(C(F)(F)F)cc1[N+](=O)[O-]
active: [7] 50 µM
not listed: [12]
inactive: all other assays above

CC(C)(C)C(O)C(Oc1ccc(Cl)cc1)n1cncn1 (configuration not stated)
inactive: [1] | BCL2L11 (gene 10018) | [3] | [4] | Caspase-3 (Homo sapiens) | [5] | [6] | CYP2C9 (gene 1559) | [9] | [10] | [11]
active: [2] 4.76 µM and 9.92 µM and 50 µM | [3] 50 µM | [7] 2.21 µM and 3.37 µM and 1.68 µM | CYP2E1 (gene 1571) 25.8 µM and 25.3 µM and 29.5 µM | CYP4A11 (gene 1579) 18.1 µM and 13.8 µM and 25.4 µM

O=[N+]([O-])/N=C1\NCCN1Cc1ccc(Cl)nc1
active: [1] 35.2 µM | [2] 31.7 µM | BCL2L11 (gene 10018) 23.3 µM | Caspase-3 (Homo sapiens) 26.7 µM | [7] 13.2 µM | CYP2C9 (gene 1559) 38.1 µM | CYP2E1 (gene 1571) 34.8 µM | [10] 30.2 µM
not listed: [12]
inactive: all other assays above

O=S1OCC2C(CO1)C1(Cl)C(Cl)=C(Cl)C2(Cl)C1(Cl)Cl (configuration not stated)
active: [2] 50 µM | [3] 63.8 µM | [7] 90.1 µM | CYP2C9 (gene 1559) 82.4 µM | CYP2E1 (gene 1571) 55.7 µM | CYP4A11 (gene 1579) 62.6 µM | [8] 11.7 µM | [9] 80 µM
inactive: [1] | BCL2L11 (gene 10018) | [4] | Caspase-3 (Homo sapiens) | [5] | [6] | [10] | [11]

Cc1[nH]c(=O)n(C(C)(C)C)c(=O)c1Cl
active: [7] 15.6 µM | CYP2E1 (gene 1571) 37 µM
not listed: [12]
inactive: all other assays above

CC(C)(C)C(O)/C(=C\c1ccc(Cl)cc1Cl)n1cncn1 (configuration not stated)
active: [2] 19.8 µM | BCL2L11 (gene 10018) 79.8 µM | [3] 25.3 µM | [12] 21.8 µM | [6] 80.6 µM | [7] 0.748 µM | CYP2E1 (gene 1571) 12.9 µM | CYP4A11 (gene 1579) 21.9 µM | [8] 84.5 µM | [9] 29.4 µM | [11] 33.8 µM
inactive: [1] | [4] | Caspase-3 (Homo sapiens) | [5] | CYP2C9 (gene 1559) | [10]
